Values joined by “and” are separate entries in the source; they are usually repeats but may differ in a detail not shown here. Equal values may be shown once. Some structures have more than one record in an assay (separate samples or runs), and their calls can disagree. Active and inactive are the calls of the source. The calls were made as follows: active = hit-call score of the fitted dose curve at least 0.9, where 1 is the maximum; inactive = score below 0.9.
Tests used:
[1] = read-out: Human Leukocyte Antigen - DR isotype (HLADR), HLA-DRA (gene 3122); test: BSK_BE3C_HLADR: BioMAP Diversity Plus: BE3C Assay for Human Leukocyte Antigen - DR isotype (HLADR) Biomarker Activity (AID 2283032); conditions: primary human bronchial epithelial cells; actives raise or lower the signal
Outline: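 Primary human bronchial epithelial cells (BE3C); 24 h chemical exposure; HLA-DR by ELISA; bidirectional curve fit vs DMSO baseline.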

[2] = read-out: Vascular cell adhesion molecule 1 (VCAM1), VCAM1 (gene 7412); test: BSK_4H_VCAM1: BioMAP Diversity Plus: 4H Assay for Vascular cell adhesion molecule 1 (VCAM1) Biomarker Activity (AID 2283033); conditions: primary human endothelial cells (HUVEC); actives raise or lower the signal
Outline: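 HUVEC, 24 h post-dose; VCAM-1 by ELISA. Bidirectional curve fit vs DMSO baseline. Parallel SRB total-protein stain (0.1% SRB after 10% TCA fixation, 560 nm) for cytotoxicity.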

[3] = read-out: Monokine induced gamma interferon (MIG), CXCL9 (gene 4283); test: BSK_BE3C_MIG: BioMAP Diversity Plus: BE3C Assay for Monokine induced gamma interferon (MIG) Biomarker Activity (AID 2283035); conditions: primary human bronchial epithelial cells; actives raise or lower the signal
Outline: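 Dose cells (human primary bronchial epithelial), incubate 24 h, quantify MIG by ELISA, then fit concentration–response in both directions relative to DMSO control.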

[4] = read-out: Transforming growth factor beta 1 (TGFb1), TGFB1 (gene 7040); test: BSK_BE3C_TGFb1: BioMAP Diversity Plus: BE3C Assay for Transforming growth factor beta 1 (TGFb1) Biomarker Activity (AID 2283036); conditions: primary human bronchial epithelial cells; actives raise or lower the signal
Outline: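 Read-out: ELISA for TGF-b1 in primary human bronchial epithelial cultures, 24 h post-dose. Bidirectional curve fitting vs DMSO control; gain or loss of signal both scored.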

[5] = read-out: Plasminogen activator inhibitor-1 (PAI1), SERPINE1 (gene 5054); test: BSK_BE3C_PAI1: BioMAP Diversity Plus: BE3C Assay for Plasminogen activator inhibitor-1 (PAI1) Biomarker Activity (AID 2283037); conditions: primary human bronchial epithelial cells; actives raise or lower the signal
Outline: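 ELISA read-out of PAI-1 from human bronchial epithelial primary cells, 24 h post-dosing; bidirectional curve fit vs DMSO baseline, gain or loss of signal scored.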

[6] = read-out: Urokinase-type plasminogen activator receptor (uPAR), PLAUR (gene 5329); test: BSK_BE3C_uPAR: BioMAP Diversity Plus: BE3C Assay for Urokinase-type plasminogen activator receptor (uPAR) Biomarker Activity (AID 2283039); conditions: primary human bronchial epithelial cells; actives raise or lower the signal
Outline: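 ELISA readout of uPAR on human lung primary bronchial epithelial cells, 24 h post-dosing. Bidirectional curve fit relative to DMSO vehicle baseline; gain or loss of signal both scored.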

[7] = read-out: Interleukin-6 (IL6), IL6 (gene 3569); test: BSK_CASM3C_IL6: BioMAP Diversity Plus: CASM3C Assay for Interleukin-6 (IL6) Biomarker Activity for (AID 2283040); conditions: primary human coronary artery smooth muscle cells; actives raise or lower the signal
[8] = read-out: Tissue plasminogen activator (tPA), PLAT (gene 5327); test: BSK_BE3C_tPA: BioMAP Diversity Plus: BE3C Assay for Tissue plasminogen activator (tPA) Biomarker Activity (AID 2283041); conditions: primary human bronchial epithelial cells; actives raise or lower the signal
Outline: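 ELISA read-out of tPA on human primary bronchial epithelial cells, 24 h post-dosing; bidirectional fit vs DMSO negative control/baseline.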

[9] = read-out: Interleukin-8 (IL8), CXCL8 (gene 3576); test: BSK_CASM3C_IL8: BioMAP Diversity Plus: CASM3C Assay for Interleukin-8 (IL8) Biomarker Activity (AID 2283042); conditions: primary human coronary artery smooth muscle cells; actives raise or lower the signal;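 also: IL-8 protein level quantified by ELISA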
[10] = read-out: Human Leukocyte Antigen - DR isotype (HLADR), HLA-DRA (gene 3122); test: BSK_CASM3C_HLADR: BioMAP Diversity Plus: CASM3C Assay for Human Leukocyte Antigen - DR isotype (HLADR) Biomarker Activity (AID 2283043); conditions: primary human coronary artery smooth muscle cells; actives raise or lower the signal;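 also: cell-surface HLA-DR protein level quantified by ELISA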
[11] = read-out: Macrophage colony-stimulating factor (MCSF), CSF1 (gene 1435); test: BSK_CASM3C_MCSF: BioMAP Diversity Plus: CASM3C Assay for Macrophage colony-stimulating factor (MCSF) Biomarker Activity (AID 2283044); conditions: primary human coronary artery smooth muscle cells; actives raise or lower the signal;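 also: M-CSF protein amount quantified by ELISA after 24 h exposure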
[12] = read-out: Low-density lipoprotein receptor (LDLR), LDLR (gene 3949); test: BSK_CASM3C_LDLR: BioMAP Diversity Plus: CASM3C Assay for Low-density lipoprotein receptor (LDLR) Biomarker Activity (AID 2283045); conditions: primary human coronary artery smooth muscle cells; actives raise or lower the signal;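 also: LDLR protein level on the cell surface quantified by ELISA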
[13] = read-out: Monocyte Chemoattractant Protein-1 (MCP1), CCL2 (gene 6347); test: BSK_CASM3C_MCP1: BioMAP Diversity Plus: CASM3C Assay for Monocyte Chemoattractant Protein-1 (MCP1) Biomarker Activity (AID 2283046); conditions: primary human coronary artery smooth muscle cells; actives raise or lower the signal;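 also: MCP-1 level quantified by ELISA 24 h after dosing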
[14] = BSK_CASM3C_Proliferation: Cell Proliferation Assessment in the BioMAP Diversity Plus: CASM3C Assay (AID 2283047); conditions: primary human coronary artery smooth muscle cells;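 also: sulforhodamine B total protein stain as relative cell number at 560 nm; sub-confluent cells exposed 48 h before staining; fitted both ways against DMSO so gain or loss of cell number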
[15] = read-out: Monokine induced gamma interferon (MIG), CXCL9 (gene 4283); test: BSK_CASM3C_MIG: BioMAP Diversity Plus: CASM3C Assay for Monokine induced gamma interferon (MIG) Biomarker Activity (AID 2283048); conditions: primary human coronary artery smooth muscle cells; actives raise or lower the signal;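 also: MIG protein level measured by ELISA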
[16] = read-out: serum amyloid A (SAA), SAA1 (gene 6288); test: BSK_CASM3C_SAA: BioMAP Diversity Plus: CASM3C Assay for serum amyloid A (SAA) Biomarker Activity (AID 2283049); conditions: primary human coronary artery smooth muscle cells; actives raise or lower the signal;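 also: SAA protein level quantified by ELISA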
[17] = BSK_CASM3C_SRB: Viability Assessment in the BioMAP Diversity Plus: CASM3C Assay (AID 2283050); conditions: primary human coronary artery smooth muscle cells;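 also: total protein by SRB staining as cytotoxicity measure in parallel cultures; cells exposed to compound for 24 h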
[18] = read-out: Thrombomodulin, THBD (gene 7056); test: BSK_CASM3C_Thrombomodulin: BioMAP Diversity Plus: CASM3C Assay for Thrombomodulin Biomarker Activity (AID 2283051); conditions: primary human coronary artery smooth muscle cells; actives raise or lower the signal;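 also: thrombomodulin protein level measured by ELISA 24 h after dosing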
[19] = read-out: urokinase plasminogen activator (uPA), PLAU (gene 5328); test: BSK_BE3C_uPA: BioMAP Diversity Plus: BE3C Assay for urokinase plasminogen activator (uPA) Biomarker Activity (AID 2283038); conditions: primary human bronchial epithelial cells; actives raise or lower the signal
Outline: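 Primary human bronchial epithelial cells, uPA measured by ELISA 24 h after dosing. Bidirectional change relative to DMSO; cytotoxicity checked in parallel cultures by sulforhodamine B total-protein staining.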

[20] = read-out: Interferon-gamma inducible Protein 10 (IP10), CXCL10 (gene 3627); test: BSK_BE3C_IP10: BioMAP Diversity Plus: BE3C Assay for Interferon-gamma inducible Protein 10 (IP10) Biomarker Activity (AID 2283034); conditions: primary human bronchial epithelial cells; actives raise or lower the signal
Outline: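 ELISA readout of IP-10 in BE3C system: primary human bronchial epithelial cells, 24 h post-dosing; bidirectional curve fit vs DMSO baseline.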

Measured: AC50

NC(=O)CCl
inactive: [1] | [2] | [3] | [4] | [5] | [6] | [7] | [8] | [9] | [11] | [12] | [13] | [14] | [15] | [16] | [17] | [18]
active: [10] 20 µM

OCCCCO
inactive: [1] | [2] | [3] | [5] | [6] | [7] | [8] | [9] | [10] | [11] | [12] | [13] | [14] | [15] | [16] | [17] | [18]

CCOC(=O)CC(=O)CCl
inactive: [3] | [5] | [6] | [9] | [12] | [13] | [16] | [18]
active: [1] 20 µM | [2] 20 µM | [4] 5.96 µM | [19] 4.09 µM | [7] 28.8 µM | [8] 3.97 µM | [10] 8.67 µM | [11] 20 µM | [14] 26.3 µM | [15] 31.6 µM | [17] 25.7 µM

C[C@]12CC[C@@H](O)C[C@@H]1CC[C@@H]1[C@@H]2CC[C@]2(C)C(=O)CC[C@@H]12
inactive: [1] | [2] | [20] | [3] | [4] | [5] | [19] | [6] | [7] | [8] | [9] | [10] | [11] | [13] | [14] | [15] | [16] | [17] | [18]
active: [12] 29 µM

Oc1cccc(-c2ccccc2)c1
inactive: [1] | [3] | [4] | [5] | [19] | [6] | [7] | [8] | [9] | [10] | [11] | [12] | [15] | [16] | [18]
active: [2] 36.9 µM | [13] 20 µM | [14] 34.4 µM | [17] 28.7 µM

CC1(C)[C@H](C(=O)O[C@H](C#N)c2cccc(Oc3ccccc3)c2)[C@@H]1/C=C(\Cl)C(F)(F)F
active: [1] 0.0141 µM | [12] 3.39 µM | [18] 5.06 µM and 7.16 µM
inactive: [1] | [20] | [3] | [4] | [5] | [19] | [6] | [7] | [8] | [9] | [10] | [11] | [12] | [13] | [14] | [15] | [16] | [17]

O=[N+]([O-])c1cccc2ccccc12
inactive: [1] | [2] | [3] | [4] | [5] | [6] | [7] | [8] | [9] | [10] | [11] | [12] | [13] | [14] | [15] | [16] | [17] | [18]

Cc1ccccc1OP(=O)(Oc1ccccc1C)Oc1ccccc1C
active: [1] 20 µM | [20] 13.3 µM | [4] 11.4 µM | [5] 11 µM | [7] 8.58 µM | [8] 7.43 µM | [10] 32.9 µM | [11] 29.4 µM | [13] 24.3 µM | [14] 24.3 µM | [17] 30.1 µM
inactive: [3] | [19] | [6] | [9] | [12] | [15] | [16] | [18]

O=S(=O)(C(Cl)(Cl)Cl)C(Cl)(Cl)Cl
active: [1] 3.17 µM | [2] 1.43 µM | [3] 7.75 µM | [4] 9.08 µM | [5] 3.87 µM | [6] 7.21 µM | [7] 1.61 µM | [8] 4.81 µM | [9] 1.69 µM | [10] 1.31 µM | [11] 2.2 µM | [13] 2.28 µM | [14] 0.528 µM | [15] 3.13 µM | [16] 0.877 µM | [17] 1.54 µM
inactive: [12] | [18]

CC(C)(COCC1CO1)COCC1CO1 (centres undefined)
inactive: [1] | [2] | [3] | [4] | [5] | [6] | [7] | [8] | [9] | [10] | [11] | [12] | [13] | [14] | [15] | [16] | [17] | [18]

CCC(C)(C#N)N=NC(C)(C#N)CC (centres undefined)
inactive: [1] | [2] | [20] | [3] | [4] | [5] | [19] | [6] | [7] | [8] | [9] | [10] | [12] | [13] | [14] | [15] | [16] | [17] | [18]
active: [11] 0.016 µM

C=CC(Cl)CCl (centres undefined)
inactive: [1] | [2] | [20] | [3] | [4] | [5] | [6] | [7] | [8] | [9] | [10] | [11] | [12] | [14] | [15] | [16] | [17] | [18]
active: [13] 0.0777 µM

Oc1c(Br)cc(Br)cc1Br
active: [1] 12.6 µM | [2] 20 µM | [6] 20 µM
inactive: [3] | [4] | [5] | [7] | [8] | [9] | [10] | [11] | [12] | [13] | [14] | [15] | [16] | [17] | [18]

Reference: PubChem BioAssay (EPA / NIEHS)
